Reference: PubChem BioAssay (NCATS)
“And” between values parts separate entries of the source, which are not always exact repeats. Equal values may be shown once. Results filed as inconclusive are left out. The source made the active and inactive calls. Unless noted, the call rests on the fitted dose curve; in most records, active means well fitted curve in either direction with a large enough effect (not every such curve was filed as active); inconclusive means small, poorly fitted or top-dose-only effect, or another doubt; inactive means flat fitted curve, though single readings scatter.

Key:
[1] = AP1 Signaling Pathway (AID 357); details: ME-180 AP-1-bla reporter, EGF-induced, beta-lactamase ratio, 5 h; further: on the % scale 0 is the no-effect control and ±100 the full control effect
Outline: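 AP-1-bla ME-180 cells with beta-lactamase reporter under AP-1 response element, stimulated with EC50 EGF; compounds titrated, 5 hours at 37 degrees Celsius. CCF4 read at 460/530 nm ratio; positive and negative modulators judged by AC50.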

[2] = target: Cytochrome P450 1A2 (Homo sapiens) (UniProt P05177); assay: p450-cyp1a2 (AID 410; calls by dose curve;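 further: -100% = full effect of reference inhibitor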); details: recombinant CYP1A2, luciferin-ME demethylation, luminescence; series mostly up to 57 µM
Outline: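 Human CYP1A2 (20nM) demethylated Luciferin-ME at its Km (100uM) in 100mM KPO4. After 10 min compound preincubation, NADPH regeneration ran the reaction 60 min at room temperature. Luciferin was read by luminescence, normalized to 57 uM furafylline.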

[3] = NFAT Signaling Pathway (AID 444); details: Jurkat NFAT-bla M1, carbachol, beta-lactamase ratio, 5 h;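 further: carbachol stimulus at about its EC50 of 1 µM final; on the % scale 0 is the no-effect control and ±100 the full control effect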
Outline: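 Read-out: CCF4 FRET ratio (460 nm/530 nm) after 1 h RT dye loading, used for %activity and AC50 from titration series. Cells: Jurkat NFAT-β-lactamase/M1 line, treated with compound plus 1 uM carbachol for 5 h, 37 °C.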

[4] = Stat Signaling Pathway (AID 446); details: ME-180 (cervical carcinoma) SIE beta-lactamase reporter, IL-6 stimulated, 5 h;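 further: ME-180 cervical cancer cells given 40 pM IL-6 alongside compound; SIE-controlled beta-lactamase reporter measured as 460/530 nm FRET emission ratio; on the % scale 0 is the no-effect control and ±100 the full control effect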
Outline: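 IL-6/STAT signaling read in ME-180 cells via an SIE beta-lactamase reporter. Stimulus was 40 pM IL-6 (its AC50) for 5 hrs, so both activation and inhibition register.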

[5] = target: Glucocorticoid receptor (Homo sapiens) (UniProt P04150); assay: GR-GFP Redistribution (AID 450;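 active means compounds whose dose series gives a full or clear partial fitted curve of increased nuclear translocation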; further: potency means the concentration at half of the fitted maximal effect); details: U2OS GR-GFP nuclear translocation, laser cytometry, 2 h
[6] = target: Glucocorticoid receptor (Homo sapiens) (UniProt P04150); assay: GR-EFC Redistribution (AID 451; calls by dose curve; further: potency means the concentration at half of the fitted maximal effect); details: CHO-K1 GR-EFC translocation, beta-gal luminescence, 2 h
Outline: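 Translocation of GR-ED fusion to nuclear EA restores b-gal, read by luminescence after 1 h room-temperature detection. Engineered CHO-K1 biosensor cells, 1,000/well, exposed 2 h at 37 C to titrations up to 46 uM final.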

[7] = target: Mitogen-activated protein kinase 10 (Mus musculus) (UniProt Q61831); assay: JNK3 AlphaScreen Assay (AID 530); details: JNK3 lysate, c-Jun phosphorylation; series mostly up to 57.1 µM;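 further: kinase came from lysate of stimulated human HepG2 cells; signal reports phosphorylation of biotinylated GST-cJun 1-79 at Ser73 with 10 µM ATP; on the % scale 0 is the no-effect control and ±100 the full control effect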
Outline: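 Room-temperature AlphaScreen kinase assay; pre-activated HepG2 lysate as JNK3 source, biotin-GST-cJun(1-79) substrate, 10 uM ATP, compound 15 min preincubation.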

[8] = target: Lysosomal acid glucosylceramidase (Homo sapiens) (UniProt P04062); assay: Glucocerebrosidase-p2 (AID 348; in the data active means potency below about 10 µM; further: potency means the concentration at half of the fitted maximal effect); details: purified GBA, blue fluorogenic substrate, 40 min
Outline: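 Compounds titrated from 0.6 nM upwards against 0.2 nM enzyme in pH 5.9 citric acid/KH2PO4, taurocholate, tween-20; blue fluorogenic substrate 80 uM, 40 min room temperature, stopped and read Ex 365/Em 440 for AC50.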

[9] = Cell Viability - BJ (AID 421; calls by dose curve;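 further: potency means the concentration at half of the fitted maximal effect; cells exposed to compound for 40 hours at 37 °C before readout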); details: BJ fibroblast viability, qHTS
Outline: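 Quantitative HTS: ATP depletion in BJ cells after 40 hr compound exposure in complete culture medium, detected with CellTiter-Glo; AC50 from standard Hill fits.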

[10] = Cell Viability - Jurkat (AID 426;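 active means dose-dependent loss of cell ATP signal giving a full or clear fitted curve, ranked by lower potency value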; further: potency means the concentration at half of the fitted maximal effect); details: qHTS
Outline: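 Jurkat (clone E6-1, human T-cell leukemia) cells, 5000/well in complete medium, were exposed to compound for 40 hr at 37 °C. Viability was read as intracellular ATP by CellTiter-Glo luminescence; AC50 came from Hill fits of concentration-response data.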

[11] = Cell Viability - Hek293 (AID 427;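 active means compounds whose dose-response curve shows a full or clear partial loss of cell viability, called from curve shape rather than a numeric limit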;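 further: potency means the concentration at half of the fitted maximal effect; cells exposed to compound for 40 hours at 37 °C before reading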); details: qHTS
Outline: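 AC50 values derive from Hill-modelled concentration-response of ATP-based luminescence, normalized between DMSO-only and 100 uM tamoxifen controls. Cells were exposed in complete culture medium for 40 hr at 37 °C before detection.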

[12] = Cell Viability - HepG2 (AID 433; calls by dose curve;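 further: potency means the concentration at half of the fitted maximal effect; potency for ATP loss meaning cytotoxicity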); details: qHTS
Outline: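 Cytotoxicity is scored as loss of intracellular ATP in HepG2 cells exposed to compounds for 40 h. Concentration-response curves, normalized to DMSO and 100 uM tamoxifen, give AC50 values.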

[13] = Cell Viability - MRC5 (AID 434; calls by dose curve;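 further: potency means the concentration at half of the fitted maximal effect; potency reflects cytotoxicity seen as loss of intracellular ATP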); details: MRC5 lung fibroblast viability, qHTS
Outline: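 qHTS cytotoxicity in human lung fibroblast MRC5 cells; 40 hr treatment, 37 °C; cellular ATP by luciferase luminescence; DMSO = 0%, 100 uM tamoxifen = 100% inhibition; Hill-fit AC50.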

[14] = Cell Viability - SK-N-SH (AID 435; calls by dose curve;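 further: potency means the concentration at half of the fitted maximal effect; compound exposure lasted 40 h at 37 °C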); details: SK-N-SH neuroblastoma cell viability qHTS
Outline: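 Cells seeded at 1500 per well and incubated 5 hr at 37 °C. Compound added, then 40 hr at 37 °C. CellTiter-Glo added, 20 min at room temperature, luminescence read.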

[15] = Cell Viability - N2a (AID 540; active means well fitted curve in the direction sought with a large enough effect; an effect the other way counts as inactive or inconclusive;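 further: plate controls were DMSO alone for no effect and tamoxifen control for full effect; nearly all actives have a fitted effect of over 45% in size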); details: N2a mouse neuroblastoma cell viability; activity change, negative = cytotoxicity: at 92.2 µM (top of the series)
Outline: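 Mouse neuroblastoma N2a cells (1500/well) were preincubated 5 hr at 37 °C, then exposed to compounds for 40 hr at 37 °C in complete medium. Viability was read as intracellular ATP by CellTiter-Glo luminescence; AC50 from Hill fits.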

[16] = Cell Viability - NIH 3T3 (AID 541; active means well fitted curve in the direction sought with a large enough effect; an effect the other way counts as inactive or inconclusive;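 further: plate controls were DMSO alone for no effect and tamoxifen positive control for full effect; nearly all actives have a fitted effect of over 25% in size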); details: NIH 3T3 cell viability, qHTS; activity change, negative = cytotoxicity: at 92.2 µM (top of the series)
Outline: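 NIH 3T3 mouse embryo fibroblasts (1000 cells/well) were plated in complete medium and treated with compound for 40 hr at 37 °C. Viability was read as intracellular ATP by CellTiter-Glo luminescence; AC50 values came from Hill-equation fits of concentration-response data.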

[17] = Cell Viability - HUV-EC-C (AID 542; active means well fitted curve in the direction sought with a large enough effect; an effect the other way counts as inactive or inconclusive; further: on the % scale 0 is the no-effect control and ±100 the full control effect; nearly all actives have a fitted effect of over 35% in size); details: HUV-EC-C endothelial cell viability, qHTS; series mostly up to 92.2 µM
Outline: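 HUV-EC-C normal human vascular endothelial cells, 1000 cells/well, pre-incubated 5 hr at 37 °C, then exposed to compounds for 40 hr at 37 °C in complete medium. Viability measured as intracellular ATP by CellTiter-Glo luminescence; AC50 from Hill fits.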

[18] = Cell Viability - H-4-II-E (AID 543; active means well fitted curve in the direction sought with a large enough effect; an effect the other way counts as inactive or inconclusive; further: on the % scale 0 is the no-effect control and ±100 the full control effect; nearly all actives have a fitted effect of over 35% in size); details: H-4-II-E rat hepatoma viability; series mostly up to 92.2 µM
Outline: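 Rat hepatoma H-4-II-E cells (1500/well) were plated, incubated 5 hr at 37 °C, then exposed to compounds for 40 hr at 37 °C. Cellular ATP was read by CellTiter-Glo luminescence; AC50 came from Hill-equation fits of concentration-response data.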

[19] = Cell Viability - SH-SY5Y (AID 544; active means well fitted curve in the direction sought with a large enough effect; an effect the other way counts as inactive or inconclusive;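 further: 0% = DMSO alone and -100% = 100 µM tamoxifen; nearly all actives have a fitted effect of over 55% in size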); details: SH-SY5Y neuroblastoma cell viability; viability change, negative = cytotoxic: at 92.2 µM (top of the series)
Outline: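 Human neuroblastoma SH-SY5Y cells (1500/well) in complete medium were exposed to compounds for 40 hr at 37 °C; intracellular ATP was then quantified by CellTiter-Glo luminescence after 20 min at room temperature. AC50 came from Hill-equation concentration-response fits.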

[20] = Cell Viability - Renal Proximal Tubule (AID 545; active means well fitted curve in the direction sought with a large enough effect; an effect the other way counts as inactive or inconclusive;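 further: 0% = DMSO only and -100% = 100 µM tamoxifen; nearly all actives have a fitted effect of over 40% in size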); details: renal proximal tubule cells viability, primary cells of rat origin; activity change, negative = cytotoxicity: at 91.7 µM (top of the series)
Outline: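 Cytotoxicity is scored as a concentration-dependent drop in cellular ATP in primary rat renal proximal tubule cells exposed for 40 hr. AC50 derives from Hill modelling.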

[21] = at 38 µM (top of the series) unless noted

Sequence of Glucocorticoid receptor (Homo sapiens) (P04150 whole entry, looked up, the tested form may be a part): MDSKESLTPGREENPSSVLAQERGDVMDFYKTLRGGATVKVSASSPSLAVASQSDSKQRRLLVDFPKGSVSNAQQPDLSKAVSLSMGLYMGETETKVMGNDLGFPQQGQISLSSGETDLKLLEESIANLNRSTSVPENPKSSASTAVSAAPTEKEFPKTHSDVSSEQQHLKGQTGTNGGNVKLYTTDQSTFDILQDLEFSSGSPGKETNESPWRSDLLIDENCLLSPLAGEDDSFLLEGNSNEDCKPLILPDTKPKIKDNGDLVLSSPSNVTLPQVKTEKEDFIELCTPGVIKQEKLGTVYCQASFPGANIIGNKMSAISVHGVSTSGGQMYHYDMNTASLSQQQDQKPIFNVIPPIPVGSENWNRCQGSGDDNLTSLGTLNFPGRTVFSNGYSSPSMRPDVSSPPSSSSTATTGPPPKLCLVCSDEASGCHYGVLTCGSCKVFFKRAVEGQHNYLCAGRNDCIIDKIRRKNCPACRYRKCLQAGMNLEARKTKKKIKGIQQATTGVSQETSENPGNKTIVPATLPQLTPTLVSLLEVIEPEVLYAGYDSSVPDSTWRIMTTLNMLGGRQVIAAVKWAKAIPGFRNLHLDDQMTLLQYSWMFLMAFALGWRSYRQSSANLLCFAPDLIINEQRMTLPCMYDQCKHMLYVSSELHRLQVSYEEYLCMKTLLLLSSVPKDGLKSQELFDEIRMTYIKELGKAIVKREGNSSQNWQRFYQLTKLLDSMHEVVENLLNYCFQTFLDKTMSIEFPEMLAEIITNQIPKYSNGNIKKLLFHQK
Sequence of Cytochrome P450 1A2 (Homo sapiens) (P05177 whole entry, looked up): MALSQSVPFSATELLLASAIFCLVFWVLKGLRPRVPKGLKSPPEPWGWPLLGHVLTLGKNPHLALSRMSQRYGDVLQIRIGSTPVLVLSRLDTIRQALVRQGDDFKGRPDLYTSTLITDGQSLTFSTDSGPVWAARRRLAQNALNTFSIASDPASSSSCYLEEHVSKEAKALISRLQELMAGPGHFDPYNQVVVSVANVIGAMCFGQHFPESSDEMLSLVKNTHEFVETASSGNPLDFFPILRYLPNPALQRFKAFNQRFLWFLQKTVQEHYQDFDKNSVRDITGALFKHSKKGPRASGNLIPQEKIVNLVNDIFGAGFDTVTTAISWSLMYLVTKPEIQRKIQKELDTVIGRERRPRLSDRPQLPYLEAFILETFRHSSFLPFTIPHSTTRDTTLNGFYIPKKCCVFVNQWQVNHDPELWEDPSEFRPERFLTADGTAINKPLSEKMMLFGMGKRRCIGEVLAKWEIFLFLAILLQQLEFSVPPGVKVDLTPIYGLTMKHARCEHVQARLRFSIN
Sequence of Lysosomal acid glucosylceramidase (Homo sapiens) (P04062 whole entry, looked up): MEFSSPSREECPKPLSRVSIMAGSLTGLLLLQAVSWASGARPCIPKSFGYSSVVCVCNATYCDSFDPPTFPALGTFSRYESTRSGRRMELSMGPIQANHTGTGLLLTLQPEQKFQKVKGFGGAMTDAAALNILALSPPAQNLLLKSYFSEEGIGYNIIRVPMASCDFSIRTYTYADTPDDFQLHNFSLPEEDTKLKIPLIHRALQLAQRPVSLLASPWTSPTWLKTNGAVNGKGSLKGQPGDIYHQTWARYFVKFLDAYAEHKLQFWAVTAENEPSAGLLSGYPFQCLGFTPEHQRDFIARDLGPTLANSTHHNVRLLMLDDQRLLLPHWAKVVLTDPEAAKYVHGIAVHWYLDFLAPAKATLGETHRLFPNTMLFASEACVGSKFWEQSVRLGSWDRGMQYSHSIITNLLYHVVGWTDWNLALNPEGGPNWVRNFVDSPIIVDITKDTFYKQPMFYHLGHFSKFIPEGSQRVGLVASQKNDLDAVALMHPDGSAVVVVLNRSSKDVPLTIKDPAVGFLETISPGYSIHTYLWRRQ

CCCn1c(=O)c2[nH]c(-c3ccc(OCC(=O)NCCN)cc3)nc2n(CCC)c1=O
inactive: activity change, negative = inhibition ([1]; at 38 µM (top of the series)) 6.39% | Potency [2] | activity change, negative = inhibition [3, 21] -8.17% | activity, negative = inhibition ([4]; at 38 µM (top of the series)) -14% | Potency [5] > 46 µM | Potency [6] > 46 µM | Potency [7]

O=C(c1cc(O)c(O)c([N+](=O)[O-])c1)c1ccccc1F
inactive: activity change, negative = inhibition ([1]; at 38 µM (top of the series)) -17.8% | Potency [2] | activity change, negative = inhibition [3, 21] 0.576% | activity, negative = inhibition ([4]; at 38 µM (top of the series)) -12.2% | Potency [5] > 46 µM | Potency [6] > 46 µM

O=C(O)CC[C@@H](C(=O)O)N1C(=O)c2ccccc2C1=O
inactive: Potency [8] > 11.4 µM | activity change, negative = inhibition ([1]; at 7.69 µM (top of the series)) -7.49% | activity change, negative = inhibition ([1]; at 38 µM (top of the series)) 3.98% | Potency [2] | activity change, negative = inhibition ([3]; at 7.69 µM (top of the series)) 15.2% | activity change, negative = inhibition ([3]; at 38 µM (top of the series)) -1.84% | activity, negative = inhibition ([4]; at 7.69 µM (top of the series)) 3.89% | activity, negative = inhibition ([4]; at 38 µM (top of the series)) 0.0495% | Potency [5] > 46 µM | Potency [6] > 46 µM and > 9.22 µM | Potency [7]

O=c1[nH]c2cc([N+](=O)[O-])c([N+](=O)[O-])cc2[nH]c1=O
inactive: activity change, negative = inhibition ([1]; at 38 µM (top of the series)) -3.93% | Potency [2] | activity change, negative = inhibition [3, 21] 4.52% | activity, negative = inhibition ([4]; at 38 µM (top of the series)) 21% | Potency [5] > 46 µM | Potency [6] > 46 µM | Potency [7]

O=C1NC(O)=NC1(c1ccccc1)c1ccccc1
inactive: activity change, negative = inhibition ([1]; at 38 µM (top of the series)) 1.51% | Potency [2] | activity change, negative = inhibition [3, 21] -13.5% | activity, negative = inhibition ([4]; at 38 µM (top of the series)) -6.76% | Potency [5] > 46 µM | Potency [6] > 46 µM

Nc1ccc(O)c(C(=O)O)c1
inactive: activity change, negative = inhibition ([1]; at 17.2 µM (top of the series)) 12.5% | Potency [2] | Potency [9] > 92 µM | Potency [10] > 92 µM | Potency [11] > 92 µM | Potency [12] > 92 µM | Potency [13] > 92 µM | Potency [14] > 92 µM | activity change, negative = inhibition [3, 21] -25.5% [at 17.2 µM] | activity, negative = inhibition ([4]; at 17.2 µM (top of the series)) -23.9% | Potency [5] > 20.6 µM | Potency [6] > 20.6 µM | Potency [7] | Potency [15] | Potency [16] | Potency [17] | Potency [18] | Potency [19] | activity change, negative = cytotoxicity [20] 10.5%
